The source made the active and inactive calls.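 The calls were made as follows: active = fitted half-maximal concentration AC50 at or below ten times the highest valid tested dose, with signal falling as DNA is displaced (actives reach about 34 µM in these data); inconclusive = flat fit at moderate signal loss, or poor fit quality; inactive = the rest, including signal rising instead of falling.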
experiment: acridine orange-DNA binding displacement – biochemical, fluorescence polarization, cherry-picked samples, set 2, artefact control for KSHV LANA DNA-binding inhibitor project, dose response (AID 504727); settings: series mostly up to 35 µM; activity change, negative = DNA displacement: at the top concentration;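 as to activity change, negative = DNA displacement: 0% = median of neutral control wells and -100% = mitoxantrone positive control wells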

| Compound | activity change, negative = DNA displacement | AC50 |
| --- | --- | --- |
| COC(=O)c1ccc(OCC(O)CN2CCC(C)CC2)cc1 (centres undefined) | -2.58% (inactive) |  |
| CC(C)=C1C2C=CC1C(C(=O)Nc1cc(C)ccc1C)C2C(=O)O (centres undefined) | 1.34% (inactive) |  |
| O=C(CCNc1ccc(Cc2ccncc2)cc1)c1cccc([N+](=O)[O-])c1 | -1.92% (inactive) |  |
| COc1cccc(NC(=O)CN(C)CC(=O)NCc2ccco2)c1 | 4.77% (inactive) |  |
| COc1cc(NC(=O)c2ccc(CNc3c(N4CCCC4)c(=O)c3=O)cc2)cc(OC)c1OC | 1.61% (inactive) |  |
| Nc1cccc2cc(S(=O)(=O)O)ccc12 | 5.63% (inactive) |  |
| O=C(Nc1ccccc1F)c1coc(=O)c(Br)c1 | 3.69% (inactive) |  |
| CCN(CC)CCN1C(=O)c2cccc3cc(N)cc(c23)C1=O |  | 17 µM (active) |
| O=C(CN(Cc1ccccc1F)C(=O)c1csnn1)NCc1ccc2c(c1)OCO2 | 5.17% (inactive) |  |
| CCOC(=O)N1CCN(C(=S)NC(=O)c2cccc(OC)c2)CC1 | -1.6% (inactive) |  |
| COCCN(CCOC)Cc1c(O)ccc2c1O/C(=C\c1ccco1)C2=O |  | 27.5 µM (active) |
| Nc1cc(N)nc(SCC(=O)N2CCCCC2)n1 | 3.31% (inactive) |  |
| CCN(CC(=O)Nc1ccc(OC)cc1)C(=O)c1cc([N+](=O)[O-])ccc1N1CCOCC1 | -1.23% (inactive) |  |
| COc1ccc(OC)c(NC(=O)c2nnn(Cc3ccc(Br)cc3F)c2N)c1 | 7.55% (inactive) |  |
| CC(C)c1ccc(CNc2ccc([N+](=O)[O-])cn2)cc1 | 0.311% (inactive) |  |
| CC(C)=C[C@@H]1C[C@H](C)[C@H]2CC[C@H](C)c3c(O[C@@H]4O[C@@H](C)[C@@H](O)[C@@H](O)[C@@H]4O)c(O)c(C)c1c32 | 4.1% (inactive) |  |
| COc1cc(SC)ccc1C(=O)Nc1nc(C)cs1 | -0.454% (inactive) |  |
| COc1ccc2[nH]c3c(C)c4cc[n+](C)cc4c(C)c3c2c1 |  | 2.53 µM (active) |
| O=C(NC1CCCCC1)c1cc([N+](=O)[O-])ccc1N1CCOCC1 | -1.73% (inactive) |  |
| O=C(OCC(=O)N1N=C(c2ccc(Cl)cc2)CC1c1ccco1)c1cccnc1 (centres undefined) | 6.32% (inactive) |  |

| Compound | activity change, negative = DNA displacement | AC50 |
| --- | --- | --- |
| CCOc1ccccc1N1CCN(C(=O)c2ccc3nc(N)sc3c2)CC1 | 5.07% (inactive) |  |
| COc1ccc(N=Nc2nc3ccc(Br)cc3n2C)cc1 | -3.72% (inactive) |  |
| O=C(O)c1cccc(-n2cccc2/C=C/[N+](=O)[O-])c1 | 5.04% (inactive) |  |
| O=c1[nH]c2c(s1)C=Nc1ccccc1N2 |  | 6.39 µM (active) |
| Cc1ccc(S(=O)(=O)/N=C2/C=C(Sc3ncn[nH]3)C(=O)c3ccccc32)cc1 | -0.37% (inactive) |  |
| NNC(=S)Nc1ccc(S(=O)(=O)N2CCOCC2)cc1 | 7.25% (inactive) |  |
| CCN(C(=O)COC(=O)CCCOc1ccc(Cl)cc1C)c1c(N)n(Cc2ccccc2)c(=O)[nH]c1=O | -10.8% (inactive) |  |
| N=c1ccn(Cc2ccc(Cl)cc2)cc1 | 5.76% (inactive) |  |
| C=CC[C@@H](CC(=O)N(CCO)Cc1ccccc1)C(=O)NC[C@H](OC(=O)[C@@H](CC=C)CC(=O)OC(C)(C)C)c1ccccc1 | -0.711% (inactive) |  |
| Cc1cc(N)ccc1N=Nc1c(C)n(C)n(-c2ccccc2)c1=O | 3.39% (inactive) |  |
| N=C1/C(=C/c2ccc(-c3cccc(C(=O)O)c3)o2)C(=O)N=C2SC(CC(=O)N3CCOCC3)=NN12 | 6.55% (inactive) |  |
| CN(C)C(=O)c1ccc(NC(=O)COC(=O)C2(c3ccccc3)CCCC2)cc1 | 3.07% (inactive) |  |
| O=C(O)Cc1ccc(N=Nc2c(O)c(C(=O)O)cc3ccccc23)cc1 | 3.29% (inactive) |  |
| CCC(Sc1ncccc1C(=O)O)C(=O)N1CCCC1 (centres undefined) | 6.54% (inactive) |  |
| Nc1c(/C=C2/C=CC(=O)C(O)=C2)c(=O)nc2sc(CC(=O)N3CCCC3)nn12 | 5.34% (inactive) |  |
| Clc1ccc(-c2nnc3sc(-c4ccc(Br)o4)nn23)cc1 | 3.69% (inactive) |  |
| COc1cccc2c1C(=O)c1c(O)c3c(c(O)c1C2=O)CC(O)(C(C)=NNC(=O)c1ccc(Cl)c(Cl)c1)CC3OC1CC(N)C(O)C(C)O1 (centres undefined) |  | 2.05 µM (active) |
| O=C1CCN2C=Nc3cccc4ccc1c2c34 |  | 2.29 µM (active) |
| CN(Cc1cnc2nc(N)nc(N)c2n1)c1ccc(C(=O)NC(CCC(=O)O)C(=O)O)cc1 (centres undefined) | 2.09% (inactive) |  |
